Laboratory results as given in the supplement of paper PMC12808144.

Columns and labels:
NHEM-hTERT = experiment: cell viability relative to DMSO control (fraction of DMSO control); higher = less cytotoxic, active = 0.5 or less; settings: 1 µM; 120 h
Procedure, shortened: (§1)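 Three cell types were screened against 315 approved anti-cancer drugs from TargetMol, acoustically pre-spotted in 384-well plates at 1 µM in duplicate over 120 h: NHEM-hTERT immortalized melanocytes (2500/well), patient-derived Mel-DCC-11 and its resistant subline Mel-DCC-11-R (both 1500/well), all in 40 µl per well. The subline was tested alone and with 8 µM of its selecting drug. Viability, measured by luminescence, was normalised to vehicle controls and averaged across duplicates, with ATPlite 1step as the readout.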

Mel-DCC-11-R = experiment: cell viability relative to DMSO control (fraction of DMSO control); higher = less cytotoxic, active = 0.8 or less; settings: 1 µM, 120 h
Procedure, shortened: as §1

Measured: cell viability

NC(=O)N1CCC(CC(=O)N2CCC([C@H]3c4ncc(Br)cc4CCc4cc(Cl)cc(Br)c43)CC2)CC1 [Lonafarnib]
inactive: NHEM-hTERT 0.9 | Mel-DCC-11-R; vemurafenib co-treatment 0 µM 0.926 | Mel-DCC-11-R; vemurafenib co-treatment 8 µM 0.889

CCCc1cc(C)[nH]c(=O)c1CNC(=O)c1cc(-c2ccnc(N3CCN(C)CC3)c2)cc2c1cnn2C(C)C
inactive: NHEM-hTERT 1.01 | Mel-DCC-11-R; vemurafenib co-treatment 0 µM 0.999 | Mel-DCC-11-R; vemurafenib co-treatment 8 µM 0.88

CCOC(N)=O [Urethane]
inactive: NHEM-hTERT 1.09 | Mel-DCC-11-R; vemurafenib co-treatment 0 µM 0.987 | Mel-DCC-11-R; vemurafenib co-treatment 8 µM 1

CCOC(=O)[C@@H](N)Cc1ccc(-c2cc(O[C@H](c3ccc(Cl)cc3-n3ccc(C)n3)C(F)(F)F)nc(N)n2)cc1.O=C(O)CNC(=O)c1ccccc1 [Telotristat Etiprate]
inactive: NHEM-hTERT 1.04 | Mel-DCC-11-R; vemurafenib co-treatment 0 µM 1.08 | Mel-DCC-11-R; vemurafenib co-treatment 8 µM 1.07

C[C@H]1O[C@@H](n2cc(F)c(=O)[nH]c2=O)[C@H](O)[C@@H]1O [Doxifluridine]
inactive: NHEM-hTERT 0.863 | Mel-DCC-11-R; vemurafenib co-treatment 0 µM 1.08 | Mel-DCC-11-R; vemurafenib co-treatment 8 µM 1.21

CCc1c2c(nc3ccc(OC(=O)N4CCC(N5CCCCC5)CC4)cc13)-c1cc3c(c(=O)n1C2)COC(=O)[C@]3(O)CC.Cl.O.O.O [Irinotecan hydrochloride trihydrate]
inactive: NHEM-hTERT 0.875 | Mel-DCC-11-R; vemurafenib co-treatment 0 µM 1.32 | Mel-DCC-11-R; vemurafenib co-treatment 8 µM 0.937

Cc1c(C)c2c(c(C)c1O)CCC(C)(COc1ccc(CC3SC(=O)NC3=O)cc1)O2 (configuration not stated) [Troglitazone]
inactive: NHEM-hTERT 1.05 | Mel-DCC-11-R; vemurafenib co-treatment 0 µM 1.01 | Mel-DCC-11-R; vemurafenib co-treatment 8 µM 1.12

Cc1c(C(=O)Nc2ccc(N3C[C@@H](C)O[C@@H](C)C3)nc2)cccc1-c1ccc(OC(F)(F)F)cc1 [Sonidegib]
inactive: NHEM-hTERT 1.04 | Mel-DCC-11-R; vemurafenib co-treatment 0 µM 1.03 | Mel-DCC-11-R; vemurafenib co-treatment 8 µM 1.2

CS(=O)(=O)CCNCc1ccc(-c2ccc3ncnc(Nc4ccc(OCc5cccc(F)c5)c(Cl)c4)c3c2)o1.Cc1ccc(S(=O)(=O)O)cc1.Cc1ccc(S(=O)(=O)O)cc1 [Lapatinib Ditosylate]
inactive: NHEM-hTERT 1.13 | Mel-DCC-11-R; vemurafenib co-treatment 0 µM 1.27 | Mel-DCC-11-R; vemurafenib co-treatment 8 µM 0.885
